Results from PubChem BioAssay AID1159580 (chemical genetic matrix, 2015).
Screen size: about 5,500 compounds; about 2,000 (36%) were called active. Inconclusive results (about 18%) are left out. Cut-off read from the data, not from the text of the source: active = normalized growth mostly below about 0.91 (no sharp cut-off); inconclusive = no clear call, values can overlap the other calls; inactive = mostly above about 0.92. The list shows a part of the results.

Assay: chemical genetic growth profiling, strain panel (AID 1159580);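 note: tested at 20 µM; growth read once vehicle control cultures reached saturation at 30 °C; 1 = growth at the plate median or of vehicle wells; lower values mean less growth of the strain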
Details: growth OD
[1] = S. cerevisiae deletion strains, locus YDL101C, strain DUN1, stronger effect = lower value
[2] = S. cerevisiae deletion strains, locus YHR030C, strain SLT2, stronger effect = lower value

Measured: normalized growth

Cc1c(-c2ccnc(N)n2)nnn1-c1ccc(Cl)cc1Cl
inactive: S. cerevisiae deletion strains, locus YAL013W, strain DEP1, stronger effect = lower value 1 | S. cerevisiae deletion strains, locus YBR229C, strain ROT2, stronger effect = lower value 0.974 | [1] 0.981 | S. cerevisiae deletion strains, locus YDR150W, strain NUM1, stronger effect = lower value 1.03 | S. cerevisiae deletion strains, locus YEL061C, strain CIN8, stronger effect = lower value 0.959 | S. cerevisiae deletion strains, locus YGR078C, strain PAC10, stronger effect = lower value 0.985 | [2] 0.732 | S. cerevisiae deletion strains, locus YHR087W, strain rtc3, stronger effect = lower value 0.959 | S. cerevisiae deletion strains, locus YJL187C, strain SWE1, stronger effect = lower value 1.01 | S. cerevisiae deletion strains, locus YJR043C, strain POL32, stronger effect = lower value 1.01 | S. cerevisiae deletion strains, locus YJR075W, strain HOC1, stronger effect = lower value 0.967 | S. cerevisiae deletion strains, locus YKL190W, strain CNB1, stronger effect = lower value 1.01 | S. cerevisiae deletion strains, locus YLR039C, strain RIC1, stronger effect = lower value 0.936 | S. cerevisiae deletion strains, locus YLR058C, strain SHM2 (second series), stronger effect = lower value 0.989 | S. cerevisiae deletion strains, locus YLR085C, strain ARP6, stronger effect = lower value 0.885 | S. cerevisiae deletion strains, locus YLR262C, strain YPT6, stronger effect = lower value 0.932 | S. cerevisiae deletion strains, locus YML094W, strain GIM5, stronger effect = lower value 0.988 | S. cerevisiae deletion strains, locus YMR219W, strain ESC1, stronger effect = lower value 1 | S. cerevisiae deletion strains, locus YMR263W, strain SAP30, stronger effect = lower value 0.98 | S. cerevisiae deletion strains, locus YNL153C, strain GIM3, stronger effect = lower value 0.991 | S. cerevisiae deletion strains, locus YNL298W, strain CLA4 (second series), stronger effect = lower value 0.973 | S. cerevisiae deletion strains, locus YNL322C, strain KRE1, stronger effect = lower value 1.01 | S. cerevisiae deletion strains, locus YNR030W, strain Alg12, stronger effect = lower value 0.975 | S. cerevisiae deletion strains, locus YOL006C, strain TOP1, stronger effect = lower value 0.921 | S. cerevisiae deletion strains, locus YPL055C, strain LGE1, stronger effect = lower value 1.08 | S. cerevisiae deletion strains, locus YPL241C, strain CIN2, stronger effect = lower value 0.957 | S. cerevisiae deletion strains, locus YPR135W, strain CTF4, stronger effect = lower value 0.687 | S. cerevisiae strains, strain wild type, stronger effect = lower value 0.992

O=C1CSC(c2cccnc2)N1c1ccc(Cl)cc1Cl (centres undefined)
inactive: S. cerevisiae deletion strains, locus YAR019C, strain CDC15, stronger effect = lower value 0.986 | S. cerevisiae deletion strains, locus YBL105C, strain PKC1, stronger effect = lower value 0.996 | S. cerevisiae deletion strains, locus YBR135W, strain CKS1, stronger effect = lower value 0.994 | S. cerevisiae deletion strains, locus YBR136W, strain MEC1, stronger effect = lower value 0.99 | S. cerevisiae deletion strains, locus YBR160W, strain CDC28, stronger effect = lower value 0.994 | S. cerevisiae deletion strains, locus YDL017W, strain CDC7, stronger effect = lower value 0.992 | S. cerevisiae deletion strains, locus YDL028C, strain MPS1, stronger effect = lower value 0.992 | [1] 1 | S. cerevisiae deletion strains, locus YDL108W, strain KIN28, stronger effect = lower value 0.985 | S. cerevisiae deletion strains, locus YDL132W, strain cdc53, stronger effect = lower value 0.993 | S. cerevisiae deletion strains, locus YDL214C, strain PRR2, stronger effect = lower value 0.931 | S. cerevisiae deletion strains, locus YDR052C, strain DBF4, stronger effect = lower value 0.997 | S. cerevisiae deletion strains, locus YDR054C, strain cdc34, stronger effect = lower value 0.987 | S. cerevisiae deletion strains, locus YDR226W, strain ADK1, stronger effect = lower value 0.989 | S. cerevisiae deletion strains, locus YDR477W, strain SNF1, stronger effect = lower value 0.919 | S. cerevisiae deletion strains, locus YER123W, strain YCK3, stronger effect = lower value 0.823 | S. cerevisiae deletion strains, locus YER133W, strain GLC7, stronger effect = lower value 0.897 | S. cerevisiae deletion strains, locus YFL009W, strain cdc4, stronger effect = lower value 1 | S. cerevisiae deletion strains, locus YFL029C, strain CAK1, stronger effect = lower value 0.98 | S. cerevisiae deletion strains, locus YFR003C, strain YPI1, stronger effect = lower value 0.99 | S. cerevisiae deletion strains, locus YFR019W, strain FAB1, stronger effect = lower value 0.796 | S. cerevisiae deletion strains, locus YFR028C, strain CDC14, stronger effect = lower value 0.993 | S. cerevisiae deletion strains, locus YGR040W, strain KSS1, stronger effect = lower value 0.93 | S. cerevisiae deletion strains, locus YGR052W, strain FMP48, stronger effect = lower value 0.902 | S. cerevisiae deletion strains, locus YGR092W, strain DBF2, stronger effect = lower value 0.972 | [2] 0.958 | S. cerevisiae deletion strains, locus YHR079C, strain IRE1, stronger effect = lower value 0.964 | S. cerevisiae deletion strains, locus YHR082C, strain KSP1, stronger effect = lower value 0.932 | S. cerevisiae deletion strains, locus YHR205W, strain SCH9, stronger effect = lower value 0.98 | S. cerevisiae deletion strains, locus YIL147C, strain SLN1, stronger effect = lower value 0.998 | S. cerevisiae deletion strains, locus YJL095W, strain BCK1, stronger effect = lower value 0.906 | S. cerevisiae deletion strains, locus YJL128C, strain PBS2, stronger effect = lower value 0.993 | S. cerevisiae deletion strains, locus YJL157C, strain FAR1, stronger effect = lower value 0.948 | S. cerevisiae deletion strains, locus YJR016C, strain ILV3, stronger effect = lower value 0.993 | S. cerevisiae deletion strains, locus YJR066W, strain TOR1 (second series), stronger effect = lower value 0.893 | S. cerevisiae deletion strains, locus YJR066W, strain TOR1, stronger effect = lower value 0.837 | S. cerevisiae deletion strains, locus YKL048C, strain ELM1, stronger effect = lower value 1.01 | S. cerevisiae deletion strains, locus YKL067W, strain YNK1, stronger effect = lower value 0.944 | S. cerevisiae deletion strains, locus YKL101W, strain HSL1, stronger effect = lower value 0.993 | S. cerevisiae deletion strains, locus YKL193C, strain SDS22, stronger effect = lower value 0.989 | S. cerevisiae deletion strains, locus YKL203C, strain TOR2, stronger effect = lower value 0.945 | S. cerevisiae deletion strains, locus YLR113W, strain HOG1, stronger effect = lower value 0.913 | S. cerevisiae deletion strains, locus YLR133W, strain CKI1, stronger effect = lower value 0.962 | S. cerevisiae deletion strains, locus YLR403W, strain SFP1, stronger effect = lower value 0.937 | S. cerevisiae deletion strains, locus YML070W, strain DAK1, stronger effect = lower value 0.939 | S. cerevisiae deletion strains, locus YMR001C, strain CDC5, stronger effect = lower value 0.991 | S. cerevisiae deletion strains, locus YMR205C, strain PFK2 (second series), stronger effect = lower value 0.968 | S. cerevisiae deletion strains, locus YMR277W, strain FCP1, stronger effect = lower value 0.992 | S. cerevisiae deletion strains, locus YNL006W, strain LST8, stronger effect = lower value 0.986 | S. cerevisiae deletion strains, locus YNL020C, strain ARK1, stronger effect = lower value 0.974 | S. cerevisiae deletion strains, locus YNL161W, strain CBK1, stronger effect = lower value 0.985 | S. cerevisiae deletion strains, locus YNL183C, strain NPR1, stronger effect = lower value 0.912 | S. cerevisiae deletion strains, locus YNL207W, strain RIO2, stronger effect = lower value 0.998 | S. cerevisiae deletion strains, locus YNL222W, strain SSU72, stronger effect = lower value 0.99 | S. cerevisiae deletion strains, locus YNL307C, strain MCK1 (second series), stronger effect = lower value 0.952 | S. cerevisiae deletion strains, locus YOL078W, strain AVO1, stronger effect = lower value 0.994 | S. cerevisiae deletion strains, locus YOL136C, strain PFK27, stronger effect = lower value 0.919 | S. cerevisiae deletion strains, locus YOR061W, strain CKA2, stronger effect = lower value 0.939 | S. cerevisiae deletion strains, locus YOR119C, strain RIO1, stronger effect = lower value 0.919 | S. cerevisiae deletion strains, locus YOR231W, strain MKK1, stronger effect = lower value 0.937 | S. cerevisiae deletion strains, locus YOR329C, strain SCD5, stronger effect = lower value 0.99 | S. cerevisiae deletion strains, locus YPL031C, strain PHO85, stronger effect = lower value 0.928 | S. cerevisiae deletion strains, locus YPL153C, strain RAD53, stronger effect = lower value 0.933 | S. cerevisiae deletion strains, locus YPL204W, strain HRR25, stronger effect = lower value 0.92 | S. cerevisiae deletion strains, locus YPL209C, strain IPL1, stronger effect = lower value 0.989 | S. cerevisiae deletion strains, locus YPL256C, strain CLN2, stronger effect = lower value 0.88 | S. cerevisiae deletion strains, locus YPR025C, strain CCL1, stronger effect = lower value 0.984 | S. cerevisiae deletion strains, locus YPR106W, strain ISR1, stronger effect = lower value 1.01 | S. cerevisiae deletion strains, locus YPR111W, strain DBF20, stronger effect = lower value 1 | S. cerevisiae deletion strains, strain NNK1, stronger effect = lower value 0.998 | S. cerevisiae deletion strains, strain TSCII, stronger effect = lower value 0.989
